# Inconclusive results are not listed. A call without a number means that no potency is given here. Active and inactive are the calls of the source. Unless noted, the call rests on the fitted dose curve; in most records, active means well fitted curve in the direction sought with a large enough effect; inconclusive means small, poorly fitted or top-dose-only effect, or another doubt; inactive means no such curve, though single readings can be large; an effect the other way counts as inactive or inconclusive.
# What was measured:
# [1] = S16 Schwann cell PMP22 intronic element beta-lactamase assay (AID 624044; calls by dose curve; further: nearly all actives have a fitted effect of over 15% in size)
# Method in brief: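 Rat S16 Schwann cells with beta-Lac driven by a PMP22 intronic element, compound-treated 24 h at 37 °C. LiveBLAzer FRET B/G read: 460 nm normalized to potassium clavulanate vs DMSO; 535 nm FRET as viability; concentration-effect curves classified.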
# AS120 = test: qHTS profiling for inhibitors of Plasmodium falciparum proliferation (AID 504749); further: nearly all actives have a fitted effect of over 60% in size; further: potency means the concentration at half of the fitted maximal effect; settings: P. falciparum in erythrocytes, SYBR Green DNA, 72 h; series mostly up to 28.7 µM
# Method in brief: (§1)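 Three-day growth assay of blood-stage parasites in erythrocytes (0.3% parasitemia, 2.5% hematocrit) at 37 C, 5% CO2, quantified by SYBR Green DNA staining after overnight detergent lysis.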
# ATS189 = test: as above; settings: P. falciparum in erythrocytes, SYBR Green DNA, 72 h; series mostly up to 12.8 µM
# Method in brief: as §1
# C2A = test: as above; settings: P. falciparum in erythrocytes, SYBR Green DNA, 72 h; series mostly up to 12.8 µM
# Method in brief: as §1
# CP203 = test: as above; settings: P. falciparum in erythrocytes, SYBR Green DNA, 72 h; series mostly up to 12.8 µM
# Method in brief: as §1
# CP250 = test: as above; settings: P. falciparum in erythrocytes, SYBR Green DNA, 72 h; series mostly up to 12.8 µM
# Method in brief: as §1
# CP256 = test: as above; settings: P. falciparum in erythrocytes, SYBR Green DNA, 72 h; series mostly up to 12.8 µM
# Method in brief: as §1
# CP291 = test: as above; settings: P. falciparum in erythrocytes, SYBR Green DNA, 72 h; series mostly up to 12.8 µM
# Method in brief: as §1
# CP329 = test: as above; settings: P. falciparum in erythrocytes, SYBR Green DNA, 72 h; series mostly up to 12.8 µM
# Method in brief: as §1
# ECU = test: as above; settings: P. falciparum in erythrocytes, SYBR Green DNA, 72 h; series mostly up to 12.8 µM
# Method in brief: as §1
# FAB9 = test: as above; settings: P. falciparum in erythrocytes, SYBR Green DNA, 72 h; series mostly up to 12.8 µM
# Method in brief: as §1
# JCK = test: as above; settings: P. falciparum in erythrocytes, SYBR Green DNA, 72 h; series mostly up to 12.8 µM
# Method in brief: as §1
# PAD = test: as above; settings: P. falciparum in erythrocytes, SYBR Green DNA, 72 h; series mostly up to 12.8 µM
# Method in brief: as §1
# PC15 = test: as above; settings: P. falciparum in erythrocytes, SYBR Green DNA, 72 h; series mostly up to 12.8 µM
# Method in brief: as §1
# TAB113 = test: as above; settings: P. falciparum in erythrocytes, SYBR Green DNA, 72 h; series mostly up to 12.8 µM
# Method in brief: as §1
# W2 = test: as above; settings: P. falciparum in erythrocytes, SYBR Green DNA, 72 h; series mostly up to 12.8 µM
# Method in brief: as §1
# [2] = Viability counterscreen for antagonist of constitutive androstane receptor (CAR) against the NCATS DSHEA and TCM libraries (AID 1794837);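 further: compound exposure lasted 24 h before viability reading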
# Method in brief: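 HepG2-CYP2B6-hCAR cells, 2,500/well, were exposed 24 hr at 37C to substances together with 48 uM CITCO (final). Viability was read as CellTiter-Fluor fluorescence (Ex/Em 405/540 nm) after 1 hr.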
# [3] = target: Cytochrome P450 1A2 (Homo sapiens) (UniProt P05177); test: qHTS for inhibitors of CYPIA2 against the NCATS DSHEA and TCM libraries (AID 1919976); further: potency means the concentration at half of the fitted maximal effect
# Chain of Cytochrome P450 1A2 (Homo sapiens) (P05177 whole entry, looked up): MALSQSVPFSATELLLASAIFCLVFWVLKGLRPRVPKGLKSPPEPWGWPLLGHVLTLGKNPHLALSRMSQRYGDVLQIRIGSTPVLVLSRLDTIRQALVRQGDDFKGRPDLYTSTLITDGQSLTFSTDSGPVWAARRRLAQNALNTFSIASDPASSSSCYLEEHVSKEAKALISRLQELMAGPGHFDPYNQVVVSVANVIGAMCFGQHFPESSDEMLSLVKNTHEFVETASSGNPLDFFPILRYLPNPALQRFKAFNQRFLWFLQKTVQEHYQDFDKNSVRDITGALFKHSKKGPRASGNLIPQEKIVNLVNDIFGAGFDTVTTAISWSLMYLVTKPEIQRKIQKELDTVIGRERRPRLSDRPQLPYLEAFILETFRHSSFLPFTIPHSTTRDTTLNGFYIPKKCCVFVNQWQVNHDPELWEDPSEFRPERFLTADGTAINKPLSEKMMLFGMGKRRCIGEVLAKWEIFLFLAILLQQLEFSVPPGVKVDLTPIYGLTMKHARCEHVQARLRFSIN
# Method in brief: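 In this quantitative HTS, inhibition of recombinant human CYP1A2 was measured as loss of luciferin-derived luminescence. Turnover ran 30-45 min at RT after NADPH regeneration solution was added.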
# [4] = target: Nuclear receptor subfamily 1 group I member 2 (Homo sapiens) (UniProt O75469); test: Dual reporter qHTS for antagonist of Pregnane X Receptor (hPXR) against the NCATS DSHEA and TCM libraries: Luminescence Readout (AID 1920060)
# Chain of Nuclear receptor subfamily 1 group I member 2 (Homo sapiens) (O75469 whole entry, looked up): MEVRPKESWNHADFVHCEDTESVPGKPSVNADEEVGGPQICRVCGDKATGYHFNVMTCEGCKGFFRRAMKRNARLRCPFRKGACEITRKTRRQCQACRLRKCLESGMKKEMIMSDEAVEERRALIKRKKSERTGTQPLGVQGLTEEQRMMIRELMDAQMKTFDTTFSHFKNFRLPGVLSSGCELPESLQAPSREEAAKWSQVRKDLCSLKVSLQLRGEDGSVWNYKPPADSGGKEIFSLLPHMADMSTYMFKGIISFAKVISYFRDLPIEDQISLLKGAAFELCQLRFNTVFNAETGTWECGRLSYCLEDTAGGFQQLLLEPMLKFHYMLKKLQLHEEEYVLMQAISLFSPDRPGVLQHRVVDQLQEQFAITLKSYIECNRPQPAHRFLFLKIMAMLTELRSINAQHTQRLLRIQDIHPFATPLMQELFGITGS
# Method in brief: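 Rifampicin-stimulated (2 uM final) hPXR-luciferase HepG2 cells were treated for 24 h with DSNP/TCM substances. Viability came from CellTiter-Fluor fluorescence, reporter activity from ONE-Glo luminescence.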
Structure (SMILES),outcome [1],Potency (AS120),Potency (ATS189),Potency (C2A),Potency (CP203),Potency (CP250),Potency (CP256),Potency (CP291),Potency (CP329),Potency (ECU),Potency (FAB9),Potency (JCK),Potency (PAD),Potency (PC15),Potency (TAB113),Potency (W2),outcome [2],Potency [3],outcome [4]
C[N+](C)(C)CC(O)CC(=O)O (stereo not drawn),inactive,inactive,inactive,inactive,inactive,inactive,inactive,inactive,inactive,inactive,inactive,inactive,inactive,inactive,inactive,inactive,–,–,–
C=C[C@](C)(O)CCC=C(C)C,–,–,–,–,–,–,–,–,–,–,–,–,–,–,–,–,inactive,3550 nM (active),inactive
C=C(C)[C@H]1CC=C(C)C(=O)C1,–,–,–,–,–,–,–,–,–,–,–,–,–,–,–,–,inactive,inactive,inactive
CN(C)CC/C=C1\c2ccccc2CSc2ccccc21,inactive,–,–,inactive,–,inactive,inactive,–,inactive,inactive,inactive,inactive,inactive,inactive,–,1280 nM (active),–,–,–
O=c1ccc2ccc(O)cc2o1,–,–,–,–,–,–,–,–,–,–,–,–,–,–,–,–,inactive,inactive,inactive
CN1[C@@H]2CC[C@H]1CC(OC(=O)[C@@H](O)c1ccccc1)C2 (stereo partly drawn),inactive,inactive,inactive,inactive,inactive,inactive,inactive,inactive,inactive,inactive,inactive,inactive,inactive,inactive,inactive,inactive,–,–,–
CN1CCCC[C@@H]1CCN1c2ccccc2Sc2ccc(S(C)=O)cc21 (stereo partly drawn),inactive,inactive,inactive,inactive,inactive,inactive,inactive,inactive,inactive,inactive,inactive,inactive,inactive,inactive,inactive,inactive,–,–,–

# From PubChem BioAssay (NCATS)
